Results published in PubChem BioAssay (Tox21).
Inconclusive results are not listed. A number with no mark means an inactive call. The source made the active and inactive calls. Calls come from the whole dose curve.

Test: qHTS assay to identify small molecule agonists or antagonists of the thyroid stimulating hormone receptor (TSHR) signaling pathway - wild type cell line counter screen (AID 1259384)
Conditions: HEK293 wild type, cAMP HTRF counter-screen; series mostly up to 92.4 µM; cAMP activity change: at the top concentration
Description: U.S. Tox21 Program National Center for Advancing Translational Sciences [NCATS] NIH Chemical Genomics Center [NCGC] U.S. Environmental Protection Agency [EPA] National Institutes of Environmental Health Sciences [NIEHS] National Toxicology Program [NTP] U.S. Food and Drug Administration [FDA] Tox21 Assay Overview: TSHR is the receptor for thyrotropin (thyroid stimulating hormone or TSH), a member of the glycoprotein hormone family. TSH is released by the anterior pituitary gland and is the main regulator of thyroid gland growth and development. Upon binding circulating thyrotropin, a G-protein signal cascade activates adenylyl cyclase and […] cAMP concentration is increased. cAMP is a key second messenger involved extensively in cellular signal transduction pathways associated with the majority of G-protein coupled receptors (GPCRs). The activation of these GPCRs by neurotransmitters, lipids, nucleotides, peptides and hormones results in the activation or the inhibition of plasma membrane-bound adenylate cyclase through heterotrimeric G-proteins. A cell-based TSHR-Hek293 assay can be used to identify TSHR agonists. To eliminate the false positive compounds identified from screening a cell-based TSHR-Hek293 cell line, cAMP assay in a wild type Hek293 cells was used as a counter screening.
Tox21 Assay Protocol Summary: Hek293 cells (wild type) were dispensed at 800 cells/4 uL/well in 1536-well white plates using a Multidrop dispenser. After the assay plates were incubated at a 37 C/5% CO2 incubator for 18 hrs, 23 nL of compounds dissolved in DMSO, positive controls or DMSO only was transferred to the assay plate by a pin tool, followed by 1 ul medium containing Ro20-1724. After 30 min of incubation at room temperature, 2.5 ul/well of cAMP-d2 and 2.5 ul/well of anti-cAMP-cryptate were added respectively into the assay plates using a Flying Reagent Dispenser. The plates were incubated at room temperature for 1 hr. The fluorescence intensity in the plates was measured using an Envision plate reader. Each test compound was measured at 15 concentrations and in triplicates.
% is set by controls: 0 for no effect and ±100 for the full control effect; potency is the fitted concentration of half-maximal effect.

| SMILES | cAMP activity change | Potency |
| --- | --- | --- |
| Nc1ccc(Cl)cc1C(=O)c1ccccc1F | -1.6% [at 42.5 µM, hits give high values] | – |
| N#Cc1ccc(N(CC(N)=O)CC(F)(F)F)cc1C(F)(F)F | -0.134% | – |
| C[C@H]1[C@H](c2ccc(Cl)cc2)SC(=O)N1C(=O)NC1CCCCC1 | -1.12% | – |
| c1cc[n+]2c(c1)-c1cccc[n+]1CC2 | -1.47% [at 42.5 µM, hits give high values] | – |
| CCCCCON=O | -1.4% | – |
| CSC(C)(C)/C=N/O | 5.26% | – |
| Nc1ccccc1-c1ccccc1 | 1.04% | – |
| COC(=O)N(OC)c1ccccc1COc1ccn(-c2ccc(Cl)cc2)n1 | 3.58% | – |
| CCc1cccc(C)c1N(C(=O)CCl)[C@@H](C)COC | 1.46% | – |
| CC(Cc1ccccc1)N(C)Cc1ccco1 (stereo not given) | -3.5% [at 42.5 µM, hits give high values] | – |
| C[C@]12CC[C@H]3[C@@H](CCC4=CC(=O)CC[C@@H]43)[C@@H]1CC[C@@H]2OC(=O)CCc1ccco1 | 4.83% [at 42.5 µM, hits give high values] | – |
| CN | -0.112% | – |
| c1csc(-c2ccc(-c3cccs3)s2)c1 | -6.48% | – |
| CN1CCc2cc(Cl)c(O)cc2[C@H]2c3ccccc3CC[C@@H]21 | 0.228% [at 42.5 µM, hits give high values] | – |
| O=C1C2(Cl)C3(Cl)C4(Cl)C(Cl)(Cl)C5(Cl)C3(Cl)C1(Cl)C5(Cl)C24Cl (stereo not given) | – | inactive |
| COP(=S)(NC(C)C)Oc1ccc(C)cc1[N+](=O)[O-] (stereo not given) | -0.0606% | – |
| CCOC(=O)CCN(SN(C)C(=O)Oc1cccc2c1OC(C)(C)C2)C(C)C | 1.03% | – |
| O=C(NC(=O)c1ccccc1Cl)Nc1ccc(OC(F)(F)F)cc1 | -0.272% | – |
| Clc1c(Cl)c(Cl)c(Cl)c(Cl)c1Cl | -1.12% [at 8.39 µM, hits give high values] | – |
| C#CCC1=C(C)C(OC(=O)C2C(C=C(C)C)C2(C)C)CC1=O (stereo not given) | -0.322% | – |

| SMILES | cAMP activity change | Potency |
| --- | --- | --- |
| CCCN | -4.62% | – |
| CCOP(=S)(OCC)Oc1cc(C)nc(N(CC)CC)n1 | 0.057% | – |
| C[C@@H]1CC2=CC(=O)CC[C@@H]2[C@H]2CC[C@@]3(C)[C@@H](CC[C@]3(C)O)[C@@H]21 | 1.17% [at 42.5 µM, hits give high values] | – |
| N#Cc1sc2c(=O)c3ccccc3c(=O)c=2sc1C#N | -5.33% | – |
| O=C(Nc1ccc(F)cc1F)c1cccnc1Oc1cccc(C(F)(F)F)c1 | 1.16% | – |
| CN1C2CCC(C)(C)C1CC(OC(=O)C(O)(c1cccs1)c1cccs1)C2 (stereo not given) | 8.02% [at 42.5 µM, hits give high values] | – |
| CCOP(=O)(OCC)Oc1cc(C)nc(C(C)C)n1 | 5.56% | – |
| COC(=O)c1ccccc1S(=O)(=O)NC(=O)Nc1nc(C)nc(OC)n1 | 10.3% | – |
| CC(=O)[O][Pb]([c]1ccccc1)([c]1ccccc1)[c]1ccccc1 | 1.59% | – |
| CN(C)CCc1c[nH]c2ccccc12 | -3.46% | – |
| OCC(Br)CBr (stereo not given) | -2.59% | – |
| Cc1cccc(Cc2cnc[nH]2)c1C | 1.3% [at 42.5 µM, hits give high values] | – |
| COC(=O)/C=C(\C)OP(=O)(OC)OC | -0.338% | – |
| CC(O)C(=O)[O][Hg][c]1ccccc1 (stereo not given) | – | 5.66 µM (active) |
| CCN(CC)Cc1nccn1-c1ccc([N+](=O)[O-])cc1C(=O)c1ccccc1Cl | 1.01% [at 42.5 µM, hits give high values] | – |
| CSC(=O)c1c(C(F)F)nc(C(F)(F)F)c(C(=O)SC)c1CC(C)C | 0.881% | – |
| CC(Cc1ccc2c(c1)OCO2)NO (stereo not given) | -9.65% | – |
| COc1ccc(Cc2nccc3cc(OC)c(OC)cc23)cc1OC | 3.35% [at 42.5 µM, hits give high values] | – |
| N#CSCc1ccccc1 | -0.0379% | – |
| CCC(C)Nc1c([N+](=O)[O-])cc(C(C)(C)C)cc1[N+](=O)[O-] (stereo not given) | -3.22% | – |
